Test results: PubChem BioAssay (NCI)
Several values for one entry are separate records, joined by “and”; a condition that tells them apart may be missing. Equal entries are not always repeated. About 83,000 compounds went through this panel and 20% of them were active in at least one assay; those are over-represented in the sample as a whole.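 Single-dose data. Exposure time 48 hours. Values below 10 considered active.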 Activity calls are given as the source filed them.

Key:
Assay in all cases: NCI-60 one-dose screen, 48 h (100 = growth as untreated, 0 = no growth, -100 = all killed)
[1] = tested on: NCI-H23 lung; conditions: 10 µM unless noted
[2] = tested on: NCI-H226 lung; conditions: 10 µM unless noted
[3] = tested on: NCI-H322M lung; conditions: 10 µM unless noted
[4] = tested on: HOP-62 NSCLC; conditions: 10 µM unless noted
[5] = tested on: NCI-H460 lung; conditions: 10 µM unless noted
[6] = tested on: HOP-92 NSCLC; conditions: 10 µM
[7] = tested on: NCI-H522 lung; conditions: 10 µM unless noted
[8] = tested on: A549/ATCC NSCLC; conditions: 10 µM unless noted
[9] = tested on: 786-0 renal; conditions: 10 µM unless noted
[10] = tested on: COLO 205 colon; conditions: 10 µM unless noted
[11] = tested on: DU-145 prostate; conditions: 10 µM unless noted
[12] = tested on: K-562 leukemia; conditions: 10 µM unless noted
[13] = tested on: MALME-3M melanoma; conditions: 10 µM unless noted
[14] = tested on: MDA-MB-231 breast; conditions: 10 µM unless noted
[15] = tested on: RXF 393 renal; conditions: 10 µM unless noted
[16] = tested on: SF-268 CNS; conditions: 10 µM unless noted
[17] = tested on: SF-295 CNS; conditions: 10 µM unless noted
[18] = tested on: SF-539 CNS; conditions: 10 µM unless noted
[19] = tested on: UACC-257 melanoma; conditions: 10 µM unless noted
[20] = tested on: M14 melanoma; conditions: 10 µM unless noted

Measured: growth

CCOC(=O)C(NC(=O)C(Cc1ccc(N(CCCl)CCCl)cc1)NC(C)=O)C(C)C (centres undefined)
inactive: [1] 81% | [2] 90.8% | [3] 95.4% | [4] 83.5% | [5] 49.9% | [6] 98.7% | [7] 64.1% | [8] 56% | [9] 88.6% | [10] 66.5% | [11] 99.7% | [12] 85.6% | [13] 91.7% | [14] 96.8% | [15] 96.4% | [16] 71.5% | [17] 86% | [18] 77.3% | [19] 87.2% | [20] 84.1%

CCC(=O)OC1CCn2c1nc1c2C(=O)C(C)=C(N2CC2)C1=O (centres undefined)
active: [1] -28.5% | [2] -23% | [3] -5.88% | [4] -29.4% | [5] -23.6% | [7] -43% | [8] 2.51% | [9] -16.5% | [10] -74.3% | [12] 9.08% | [13] -60.4% | [15] -79.8% | [16] 7.54% | [17] 2.01% | [18] -33.6% | [19] -55.7% | [20] -58.1%
inactive: [6] 80.9% | [14] 71.7%

COc1cccc2c1cc([N+](=O)[O-])c1c(C(=O)O)cc3c(c12)OCO3
active: [10] -25.3% and -56.5%
inactive: [1] 56.4% and 93% | [2] 79.8% and 107% | [3] 50.4% and 99% | [4] 82.4% and 101% | [5] 33.5% and 106% | [6] 84% | [7] 35% and 63.9% | [8] 76.6% and 116% | [9] 77.3% and 98.8% | [11] 15.6% and 118% | [12] 73.5% and 67.8% | [13] 106% and 98.7% | [14] 88.4% and 106% | [15] 49.1% and 101% | [16] 45.9% and 113% | [17] 44.9% and 90.4% | [18] 71.9% and 90% | [19] 97.7% and 111% | [20] 84.5% and 99%

CC1=C(CO)C2=C(C)C3(CC3)[C@@](C)(O)C(=O)C2=C1
active: [1] -18.2% | [2] -28.6% | [3] -24.9% | [4] -36% | [5] -1.95% | [7] -81.7% | [8] 2.23% | [9] -21.3% | [10] -40.1% | [11] -20.1% | [13] -87.5% | [14] 4.5% | [15] 8.42% | [16] 4.48% | [17] -8.22% | [18] -62.8% | [19] -1.44% | [20] -59.3%
inactive: [12] 26.3%

CC[C@@]1(O)C[C@H](OC2CC(N(C)C)C(O)C(C)O2)c2c(O)c3c(c(O)c2[C@H]1OC1CC(N(C)C)C(O)C(C)O1)C(=O)c1cccc(O)c1C3=O (some centres undefined)
active: [1] -37.2% | [2] -16.2% | [3] -31.5% | [4] -20.2% | [5] -4.36% | [7] -65% | [8] 1.57% | [9] -2.72% | [10] -20.5% | [11] -4.8% | [12] -28.5% | [13] -93.7% | [14] -9.74% | [15] 0.503% | [16] -19.3% | [17] -27.2% | [18] -48.9% | [19] 2.59% | [20] -87.2%

C[C@]12CC[C@H](O)CC1=CC[C@@H]1[C@@H]2CC[C@]2(C)C(=O)CC[C@@H]12
inactive: [1] 96% | [2] 102% | [3] 91% | [4] 96.4% | [5] 108% | [7] 48% | [8] 106% | [9] 92.6% | [10] 93.4% | [11] 122% | [12] 80.5% | [13] 80.9% | [14] 106% | [15] 110% | [16] 106% | [17] 102% | [18] 100% | [19] 102% | [20] 101%

COC1CC(CC2CCC(C)C(C(C)C(=O)O)O2)OC2(OC(C)(C3CCC(C)(C4OC(C5OC(O)(CO)C(C)CC5C)CC4C)O3)CC2C)C1C (centres undefined)
inactive: [2] 22% | [4] 10.1% | [11] 17.5% | [15] 28% | [16] 10.7%
active: [1] 9.19% | [3] 9.36% | [5] 4.73% | [7] -55.7% | [8] 7.35% | [9] 6.74% | [10] -12% | [12] -67.6% | [13] -96% | [14] -21.7% | [17] -39.2% | [18] -49.1% | [19] 7.33% | [20] -71.9%

CC1=C2C(=O)[C@H]3[C@@H](CC=C4C[C@@H](O)CC[C@@]43C)[C@@H]2CC[C@]12O[C@@H]1C[C@H](C)CN[C@H]1[C@H]2C
inactive: [1] 106% | [2] 95.3% | [3] 86.4% | [4] 50.9% | [5] 100% | [8] 89.7% | [9] 127% | [10] 103% | [11] 151% | [12] 154% | [13] 84.6% | [14] 105% | [15] 98.8% | [16] 105% | [17] 93.3% | [18] 101% | [19] 104% | [20] 92.9%

O=C1c2ccccc2C(=O)C(Cl)C1Cl (centres undefined)
inactive: [1] 83.8% | [3] 96.1% | [4] 87.9% | [5] 101% | [8] 104% | [9] 16.8% | [11] 97.8% | [16] 87.5% | [17] 94.3% | [18] 89.5% | [20] 76.7%
active: [2] -74.2% | [6] -62.4% | [7] -65% | [10] -94.3% | [12] -7.91% | [13] -98.5% | [15] -9.44% | [19] 0.891%

C[C@H]1CCC/C=C/[C@@H]2C[C@H](O)C[C@H]2[C@H](O)/C=C/C(=O)O1
inactive: [8] 13.1% | [15] 11% | [16] 10.3% | [17] 20.9% | [18] 27.1% | [19] 13.1%
active: [1] -1.79% | [2] -36.3% | [3] 5.77% | [4] 4.67% | [5] 8.73% | [7] -43.6% | [9] -37.3% | [10] -75.4% | [11] -7.84% | [12] 5.56% | [13] -73% | [14] -68% | [20] -9.75%

Oc1cccc2cccnc12
inactive: [1] 102% and 109% and 104% | [2] 94.5% and 98.1% and 98.6% | [3] 104% and 111% and 95.5% | [4] 94.7% and 98.3% and 104% | [5] 83.7% and 104% and 102% | [6] 89.1% | [7] 10.8% and 103% | [8] 100% and 105% and 111% | [9] 106% and 105% | [10] 65% and 105% and 102% | [11] 82% and 108% and 111% | [12] 44.2% and 106% and 102% | [13] 96.3% and 98.2% | [14] 92.9% and 109% and 101% | [15] 95.7% and 104% and 112% | [16] 80% and 101% | [17] 99.7% and 108% and 115% | [18] 113% and 90.2% | [19] 80.1% and 98.6% and 111% | [20] 76% and 102% and 94.3%

CC[n+]1c(-c2ccccc2)c2cc(N)ccc2c2ccc(N)cc21
inactive: [2] 25.2% | [3] 25.9% | [8] 30.2% | [9] 15.6% | [12] 39% | [14] 33.1% | [17] 13.6% | [20] 33%
active: [1] -9.43% | [4] 1.84% | [5] 3.56% | [7] -28.2% | [10] -27.9% | [11] 9.09% | [13] -25% | [15] -16.7% | [16] -26.3% | [18] -12.7% | [19] -19.3%

CC[C@@]1(O)C[C@H](OC2CC(N(C)C)C(OC3CC(O)C(OC4CCC(=O)C(C)O4)C(C)O3)C(C)O2)c2c(cc3c(c2O)C(=O)c2c(O)ccc(O)c2C3=O)[C@H]1C(=O)OC (some centres undefined)
inactive: [9] 17.3% | [10] 11.1% | [14] 28.4% | [15] 12.6% | [16] 22.7%
active: [1] -8.87% | [2] -55.7% | [3] -17.8% | [4] 5.22% | [5] -14.4% | [7] -48.1% | [8] -10.6% | [11] 1.38% | [12] 0.0817% | [13] -12.2% | [17] 8.52% | [18] -5.75% | [19] -30.9% | [20] 3.55%

COc1ccccc1/C=C(/C)[N+](=O)[O-]
inactive: [1] 88.3% and 90.8% | [2] 100% and 105% | [3] 92.7% and 92.2% | [4] 109% and 83.1% | [5] 87.3% and 107% | [6] 96.5% | [7] 50% and 84.5% | [8] 93.3% and 76.9% | [9] 82.2% and 101% | [10] 67.4% and 106% | [11] 27.7% and 107% | [12] 39.9% and 97.5% | [13] 72.8% and 89.3% | [14] 70% and 105% | [16] 80.5% and 99.1% | [17] 102% and 94.6% | [18] 88% and 96.8% | [19] 80.9% and 75% | [20] 79.2% and 95%
-1.25% (active) and 116% (inactive): [15]
